Compounds without any hit were thinned out: in the full panel of roughly 83,000, 20% have a hit.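 Values shown are percent growth following 48 h exposure of cells in 96-well plates to a single concentration of compound; below 10 was considered active.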 Unmarked numbers belong to inactive results. The source made the active and inactive calls.
Tests used:
Test in all cases: NCI-60 one-dose screen, 48 h (100 = growth as untreated, 0 = no growth, -100 = all killed)
Conditions in all cases: 10 µM
DU-145 prostate = tested on: DU-145 prostate
K-562 leukemia = tested on: K-562 leukemia
MALME-3M melanoma = tested on: MALME-3M melanoma
MDA-MB-231 breast = tested on: MDA-MB-231 breast
RXF 393 renal = tested on: RXF 393 renal
SF-268 CNS = tested on: SF-268 CNS
SF-295 CNS = tested on: SF-295 CNS
SF-539 CNS = tested on: SF-539 CNS
UACC-257 melanoma = tested on: UACC-257 melanoma
M14 melanoma = tested on: M14 melanoma

Structure (SMILES)	growth (DU-145 prostate) [%]	growth (K-562 leukemia)	growth (MALME-3M melanoma) [%]	growth (MDA-MB-231 breast)	growth (RXF 393 renal)	growth (SF-268 CNS) [%]	growth (SF-295 CNS) [%]	growth (SF-539 CNS) [%]	growth (UACC-257 melanoma)	growth (M14 melanoma)
Oc1ccc(O)cc1	105	98.1%	102	109%	135%	106	114	90.1	97.8%	108%
c1ccc2c(N3CCCCC3)ncnc2c1	112	94.3%	142	96.5%	105%	102	109	85.3	90.2%	100%
c1ncc2[nH]cnc2n1	96.6	102%	126	111%	112%	104	116	98.3	87.1%	97.9%
O=C(O)c1cc([N+](=O)[O-])ccc1Cl	121	97.7%	131	101%	112%	114	101	105	99.5%	114%
Cc1cc(O)ccc1O	114	94.1%	101	87.3%	112%	102	129	95.5	99.5%	96.4%
NCCC(=O)c1ccc(Cl)cc1	108	98.1%	109	110%	114%	100	105	104	101%	102%
COC1=CC(=O)c2nc(Cl)ccc2C1=O	63	0.0099% (active)	130	-25.5% (active)	-53.9% (active)	63.6	115	88.3	-30.9% (active)	-5.38% (active)
COC(=O)c1cccnc1	107	113%	112	100%	105%	95.4	110	91.1	90.4%	93.9%
NC(C(=O)O)C(O)c1ccco1 (stereo not given)	115	105%	98.6	117%	105%	116	108	110	102%	105%
O=[N+]([O-])c1ccc(/C=C/C=C/c2ccccc2)c(Cl)c1	109	91.8%	116	89.6%	103%	111	98.7	99	95.1%	106%
C#Cc1cccc(NC(=O)c2ccc(Cl)cc2Cl)c1	112	85.5%	108	118%	105%	98.9	107	95.7	108%	98%
C=CCNC(=O)c1ccc(OC)cc1	124	105%	117	104%	111%	126	115	100	97.6%	100%
O=c1cc(-c2ccccc2)oc2c1ccc1ccccc12	102	102%	146	88.4%	90.8%	101	98	81.2	97.3%	98.9%
COc1cccc(/C=N/NC(=S)NC2CC3CCC2C3)c1O (stereo not given)	56.6	39.3%	35.9	55.4%	51.5%	63.3	15.9	69.8	73.6%	55.7%
Cc1cc(N)ccc1-c1ccc(N)cc1C	110	106%	120	106%	108%	103	99.2	93.8	80.7%	94.7%
C=CC(O)CCC (stereo not given)	112	104%	106	106%	121%	107	91.1	102	90.3%	106%
NC(=O)N/N=C\c1ccco1	131	100%	114	110%	109%	112	132	109	85.1%	104%
CC1(O)CCCCC1O (stereo not given)	115	94.6%	106	108%	112%	106	110	97	83.4%	104%
CCOc1ccc2[nH]c(=S)sc2c1	111	90.8%	97.8	104%	116%	103	111	106	104%	99%
COc1ccccc1N=Nc1c(O)ccc2cc(S(=O)(=O)O)ccc12	111	98.1%	109	93.2%	104%	96.5	94.2	103	95.8%	99.7%
COC(=O)C(O)c1ccccc1 (stereo not given)	114	101%	134	91%	111%	102	139	98	116%	105%
Cc1ncc(C#N)c(N)n1	114	120%	93.8	98.9%	89.6%	107	98	105	106%	95.9%
CCOc1ccc(Br)cc1/C=N\N=C\c1cc(Br)ccc1OCC	102	95.3%	105	108%	145%	97.6	100	101	92.7%	98.6%
O=C1C=C(Nc2ccc([N+](=O)[O-])cc2)c2ccccc2C1=O	68.9	13.2%	51.6	22.5%	69.2%	55.6	53.1	36.8	48.8%	13.3%
C/C(=C\c1ccc([N+](=O)[O-])cc1)C(=O)O	110	97.9%	108	102%	102%	105	98.4	100	98.8%	95.1%
CCC(=O)Oc1ccc(OC)cc1	98.3	107%	89.1	103%	116%	102	118	101	108%	104%
CN(C)Cc1cc(C(C)(C)CC(C)(C)C)ccc1O	126	108%	100	96.9%	138%	106	95.6	90.8	112%	98%
NC(N)=Nc1cc2ccccc2c2ccccc12	84.9	62.3%	76.2	80.1%	78.8%	82.6	55.9	89.1	1.37% (active)	85%
CCc1ccc(/C(C#N)=C/C=C/c2ccccc2)cc1	24.9	14.9%	51.2	63.2%	11.9%	65.1	21.3	18.6	31.5%	23.1%
CCC(O)CC(CC)CO (stereo not given)	121	105%	128	108%	119%	113	109	99.4	110%	102%

From PubChem BioAssay (NCI)
